An excerpt weighted towards active compounds, which were near 4% of everything screened.
Mtb FBA inh: inhibitors of M. tuberculosis fructose-bisphosphate aldolase; P9WQA3; purified M. tuberculosis FBA, fluorescence read-out; inhibition, % at 1 µM; 360,000 compounds, 2.3% hits; in the data active = inhibition above about 27%;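 also: 0% = vehicle and 100% = reference inhibitor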
Target sequence (P9WQA3 whole entry, looked up): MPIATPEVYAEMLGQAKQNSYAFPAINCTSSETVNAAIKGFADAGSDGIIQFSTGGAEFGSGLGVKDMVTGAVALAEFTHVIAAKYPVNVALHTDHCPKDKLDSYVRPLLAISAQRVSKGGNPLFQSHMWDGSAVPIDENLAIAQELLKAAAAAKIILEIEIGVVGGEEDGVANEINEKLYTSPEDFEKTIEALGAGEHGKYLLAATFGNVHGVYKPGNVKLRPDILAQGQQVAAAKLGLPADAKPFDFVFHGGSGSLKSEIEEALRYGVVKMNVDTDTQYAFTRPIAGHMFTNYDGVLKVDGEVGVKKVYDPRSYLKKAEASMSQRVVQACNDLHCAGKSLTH
GDH-TPI counter: counter-screen for M. tuberculosis FBA inhibitors: GDH-TPI coupled enzymes; inhibition, % at 4.8 µM; 360,000 compounds, 1.2% hits; GDH-TPI coupled enzyme counterscreen, NADH absorbance; AID 588335;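 also: 0% = DMSO wells and 100% = wells lacking the enzyme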
MazEF act: increases E. coli MazEF RNase cleavage of RNA; AID 504720; activation, % at 20 µM; FAM/BHQ RNA-DNA oligo cleavage fluorescence, 5 h; P0AE70; 350,000 compounds, 0.32% hits; in the data active = activation above about 50%
CCHF vOTU inh-1: blocks the CCHF virus ovarian tumor domain protease; CCHFV vOTU protease, Pep-AMC fluorescence; inhibition, % at 11.5 µM; 370,000 compounds, 0.55% hits; also: 0% = vehicle wells with enzyme and 100% = no enzyme wells
Mtb betalactam: beta-lactam sensitization of Mtb H37Rv; M. tuberculosis H37Rv growth with meropenem, percent inhibition; inhibition, % at 25 µM; 330,000 compounds, 0.27% hits; AID 434955; call rule not given here;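 also: growth measured after seven days incubation then overnight dye step; 0% = bacteria only wells and 100% = bacteria with antibiotic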
CCHF vOTU inh-2: confirmation of CCHF virus vOTU protease inhibitors; shares compounds with CCHF vOTU inh-1; Recombinant CCHFV vOTU, Pep-AMC fluorescence; inhibition, % at 11.5 µM; 1,900 compounds, 17% hits; AID 686976
An asterisk follows results filed as active; / = not tested or not shown. Rule as the data show it, unless noted: active = inhibition above about 30%; inactive = the rest.

SMILES	Mtb FBA inh	GDH-TPI counter	MazEF act	CCHF vOTU inh-1	Mtb betalactam	CCHF vOTU inh-2
Cc1cccc(NC(=O)CN2C(=O)S/C(=C\c3ccc(O)c([N+](=O)[O-])c3)C2=O)c1	-6	-2	11	31*	5	2
CNc1cccc(-c2cc(OC)ccc2OC)n1	-2	5	/	11	/	/
CC(Nc1cccc2ccccc12)C(=O)N/N=C/c1ccccn1 (stereo not given)	1	18	7	114*	32	-4
COC(=O)c1c(C)[nH]c(C(=O)C(C)OC(=O)C2CC(=O)N(CCc3ccccc3)C2)c1C (stereo not given)	-1	4	-6	33*	6	-6
CCN(CC)C(=O)COc1ccc(/C(C)=N/Nc2ncc(Cl)cc2Cl)cc1	3	25	3	4	1	/
CC(C)N1Cc2nnn(Cc3ccc(F)cc3)c2-c2cc(F)ccc2S1(=O)=O	/	/	/	6	/	/
CCN(CCO)c1ccc(N=Cc2c(O)n(C)c(=S)[nH]c2=O)cc1	-3	4	-26	32*	1	-10
c1ccc2[nH]c(CN3CCOCC3)nc2c1	2	11	-6	-8	3	/
C#CCNC(=O)C[C@@H]1C[C@@]2(C(=O)OCC)CCCC=C2N(CCCCCCCC)C1=O	/	/	/	31*	/	15
O=C(O)c1cccc(NC(=S)N/N=C/c2ccccc2OCc2ccc(Br)cc2)c1	-5	17	-6	30*	8	12
COc1ccc(N=NC2=C(O)CC(C)(C)CC2=O)cc1	-26	16	-5	32*	0	4
CC(=O)N[C@H]1C[C@@H]2O[C@H](CO)CC[C@@H]2O[C@@H]1CCc1ccc(-c2ccc(F)cc2)cc1	/	/	/	4	/	/
O=C(COC(=O)c1ccc([N+](=O)[O-])s1)Nc1ccc(Cl)cn1	-2	13	10	41*	98	51*
O=C(/C=C/c1ccccc1Cl)Nc1cccnc1	-2	6	9	-5	-6	/
COc1ccc(OCc2nnc(SCC(=O)NC3CCCCC3)o2)cc1	4	8	-22	4	-6	/
CCC(C)(C)C1CCc2c(sc(NC(=O)c3ccccc3C(=O)O)c2C#N)C1 (stereo not given)	0	4	1	35*	-1	24
c1ccc2[nH]c(CSc3nnc(-c4ccncc4)o3)nc2c1	3	-13	4	-1	0	/
Cc1ccc(O)c(C(C)c2c[nH]c3ccccc23)c1 (stereo not given)	/	/	/	6	/	/
Brc1ccccc1Cn1nnc(-c2ccc(N3CCOCC3)cc2)n1	/	/	/	6	/	/
CCOc1ccc(NC2=CC(=O)C(=O)c3ccccc32)cc1	-4	8	8	91*	/	45*
O=C(NCc1ccccc1)c1nc2c(nnn2Cc2cccc(Cl)c2)c(=O)[nH]1	-2	-14	-3	45*	-8	7
COc1ccc(-c2c(Cc3ccccc3)nc(NC(=O)c3ccccc3)n2C)cc1	/	/	/	0	/	/
CC(C)C(C(=O)NCc1ccco1)N(C(=O)CNS(=O)(=O)c1ccccc1)c1ccccc1 (stereo not given)	-5	-6	-6	34*	-8	-13
Cc1cccc(Nc2nc(N)c([N+](=O)[O-])c(N3CCCC(C)C3)n2)c1 (stereo not given)	-2	8	1	31*	37	17
C[C@@H]1/C=C/CC(=O)N2[C@H](CC(=O)N[C@@H]1c1ccccc1)C[C@@H](C)[C@H]2c1ccccc1	/	/	/	-5	/	/
O=C(O)C/C(=C\c1cc(Br)cs1)c1nc2ccccc2o1	0	27	5	18	-9	/
COC(=O)C1=C(C)N(C)C(=NCC2CC2)NC1c1ccccc1 (stereo not given)	/	/	/	32*	/	-15
COC(=O)[C@]12C[C@H](CC(=O)N3CCOCC3)C(=O)N(Cc3ccccc3)C1=C[C@H](C(C)(C)C)O[C@@H]2C	/	/	/	-1	/	/
CCCCOCCCNC(=O)C[C@H]1C[C@@]2(C(=O)OC)C(=C[C@H](C(C)(C)C)O[C@@H]2C)N(Cc2ccc(Cl)cc2Cl)C1=O	/	/	/	39*	/	7
Cc1ccc(NN=C2c3ccccc3-c3ccccc32)cc1	0	12	7	35*	99	-11

Assay outcomes deposited in PubChem BioAssay by several laboratories.
